Laboratory results reported in publication PMC7862700, “An all-to-all approach to the identification of sequence-specific readers for epigenetic DNA modifications on cytosine”.

Columns and labels:
Experiment in all cases: DAPPL (digital affinity profiling via proximity ligation, sequencing); 10 mM Tris-HCl pH 7.5, 50 mM NaCl, 1 mM DTT, 4% glycerol, room temperature, 30 min; GST-TFs on glutathione beads, 16-mer random dsDNA library, 0.1% formaldehyde crosslink after washing; high values mean tight binding
FLI1 = target: T1, FLI1 (Homo sapiens, UniProt Q01543 1-452); details: protein: recombinant; tags: N-terminal GST; dsDNA, one strand shown
T1 sequence: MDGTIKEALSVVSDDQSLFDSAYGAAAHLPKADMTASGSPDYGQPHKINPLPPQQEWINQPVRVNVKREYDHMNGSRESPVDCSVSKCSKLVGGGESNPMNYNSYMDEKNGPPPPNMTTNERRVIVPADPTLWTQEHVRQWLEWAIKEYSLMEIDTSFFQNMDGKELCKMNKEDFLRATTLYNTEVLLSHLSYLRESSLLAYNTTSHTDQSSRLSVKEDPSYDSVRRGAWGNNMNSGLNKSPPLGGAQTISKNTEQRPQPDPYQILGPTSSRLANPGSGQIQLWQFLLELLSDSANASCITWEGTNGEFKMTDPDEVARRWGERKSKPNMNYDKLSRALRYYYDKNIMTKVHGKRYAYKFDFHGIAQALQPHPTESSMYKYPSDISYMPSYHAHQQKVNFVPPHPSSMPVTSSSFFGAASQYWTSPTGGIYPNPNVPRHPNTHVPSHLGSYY
Method in brief: (§1)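 Beads coated with glutathione captured GST-fused human transcription factors that had been expressed in yeast, and the factors were then given DNA barcodes and pooled with a tag-only sample. The pools were incubated with 200 nmole of a random double-stranded 16-mer DNA library in Tris/NaCl/DTT/glycerol buffer for 30 min at room temperature, washed, crosslinked with 0.1% formaldehyde and proximity-ligated with BsaI/T4 ligase at 37 °C for 1 h. PCR amplification and Illumina NextSeq500 sequencing came last. Binding signal is each hexamer's read frequency for a factor divided by its frequency for the tag-only sample.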

ELK1 = target: T2, ELK1 (Homo sapiens, UniProt P19419 1-428); details: protein: recombinant; tags: N-terminal GST; dsDNA, one strand shown
T2 sequence: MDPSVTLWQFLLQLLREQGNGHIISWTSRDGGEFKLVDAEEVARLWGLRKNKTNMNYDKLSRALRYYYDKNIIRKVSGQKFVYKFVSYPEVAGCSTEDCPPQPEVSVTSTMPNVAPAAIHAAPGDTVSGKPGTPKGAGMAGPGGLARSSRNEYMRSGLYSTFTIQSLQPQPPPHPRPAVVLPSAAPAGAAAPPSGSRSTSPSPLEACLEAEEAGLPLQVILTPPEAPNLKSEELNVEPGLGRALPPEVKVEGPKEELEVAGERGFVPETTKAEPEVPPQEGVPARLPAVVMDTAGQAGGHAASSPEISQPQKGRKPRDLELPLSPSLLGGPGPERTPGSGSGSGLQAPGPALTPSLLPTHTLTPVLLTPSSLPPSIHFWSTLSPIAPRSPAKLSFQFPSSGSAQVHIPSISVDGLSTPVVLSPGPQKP
Method in brief: as §1

GABPA = target: T3, GABPA (Homo sapiens, UniProt Q06546 1-454); details: protein: recombinant; tags: N-terminal GST; dsDNA, one strand shown
T3 sequence: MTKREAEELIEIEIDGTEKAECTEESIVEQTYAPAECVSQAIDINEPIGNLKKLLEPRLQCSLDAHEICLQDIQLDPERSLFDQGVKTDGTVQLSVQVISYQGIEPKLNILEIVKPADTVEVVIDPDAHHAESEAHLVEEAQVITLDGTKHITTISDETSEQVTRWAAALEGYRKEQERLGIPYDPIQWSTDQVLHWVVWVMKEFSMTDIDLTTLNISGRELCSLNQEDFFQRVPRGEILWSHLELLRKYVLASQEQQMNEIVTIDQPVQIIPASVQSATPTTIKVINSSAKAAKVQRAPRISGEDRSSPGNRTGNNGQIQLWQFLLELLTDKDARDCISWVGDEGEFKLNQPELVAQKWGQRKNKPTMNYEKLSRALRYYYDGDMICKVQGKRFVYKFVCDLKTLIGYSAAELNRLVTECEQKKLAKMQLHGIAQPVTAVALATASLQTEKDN
Method in brief: as §1

ERG = target: T4, ERG (Homo sapiens, UniProt P11308 1-479); details: protein: recombinant; tags: N-terminal GST; dsDNA, one strand shown
T4 sequence: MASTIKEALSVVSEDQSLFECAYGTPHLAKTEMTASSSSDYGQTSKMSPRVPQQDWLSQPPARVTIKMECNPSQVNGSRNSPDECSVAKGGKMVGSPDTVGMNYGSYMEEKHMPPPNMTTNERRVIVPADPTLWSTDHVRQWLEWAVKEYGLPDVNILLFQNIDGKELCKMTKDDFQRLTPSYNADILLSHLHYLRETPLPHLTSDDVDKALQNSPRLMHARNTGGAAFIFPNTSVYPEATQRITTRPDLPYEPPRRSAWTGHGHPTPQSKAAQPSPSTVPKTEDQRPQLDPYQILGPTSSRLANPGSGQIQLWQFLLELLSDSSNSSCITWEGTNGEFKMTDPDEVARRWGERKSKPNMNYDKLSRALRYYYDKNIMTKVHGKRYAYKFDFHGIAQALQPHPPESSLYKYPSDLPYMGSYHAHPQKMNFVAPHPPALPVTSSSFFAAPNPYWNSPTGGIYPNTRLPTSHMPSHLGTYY
Method in brief: as §1

ELF1 = ELF1 (Homo sapiens, UniProt P32519 1-619); details: protein: recombinant; tags: N-terminal GST; dsDNA, one strand shown
Method in brief: as §1

EHF = target: T5, EHF (Homo sapiens, UniProt Q9NZC4 1-300); details: protein: recombinant; tags: N-terminal GST; dsDNA, one strand shown
T5 sequence: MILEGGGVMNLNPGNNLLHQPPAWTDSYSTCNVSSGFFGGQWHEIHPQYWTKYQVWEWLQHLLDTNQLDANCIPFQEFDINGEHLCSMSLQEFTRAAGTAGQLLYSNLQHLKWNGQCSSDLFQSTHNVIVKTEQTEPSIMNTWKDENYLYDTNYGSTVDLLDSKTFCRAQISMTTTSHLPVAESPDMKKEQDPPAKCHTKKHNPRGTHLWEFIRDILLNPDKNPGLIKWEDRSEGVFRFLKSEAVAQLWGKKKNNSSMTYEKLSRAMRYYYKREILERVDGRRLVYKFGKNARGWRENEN
Method in brief: as §1

SPI1 = SPI1 (Homo sapiens, UniProt P17947 1-270); details: protein: recombinant; tags: N-terminal GST; dsDNA, one strand shown
Method in brief: as §1

SPIB = SPIB (Homo sapiens, UniProt Q01892 1-262); details: protein: recombinant; tags: N-terminal GST; dsDNA, one strand shown
Method in brief: as §1

ELK3 = target: T6, ELK3 (Homo sapiens, UniProt P41970 1-407); details: protein: recombinant; tags: N-terminal GST; dsDNA, one strand shown
T6 sequence: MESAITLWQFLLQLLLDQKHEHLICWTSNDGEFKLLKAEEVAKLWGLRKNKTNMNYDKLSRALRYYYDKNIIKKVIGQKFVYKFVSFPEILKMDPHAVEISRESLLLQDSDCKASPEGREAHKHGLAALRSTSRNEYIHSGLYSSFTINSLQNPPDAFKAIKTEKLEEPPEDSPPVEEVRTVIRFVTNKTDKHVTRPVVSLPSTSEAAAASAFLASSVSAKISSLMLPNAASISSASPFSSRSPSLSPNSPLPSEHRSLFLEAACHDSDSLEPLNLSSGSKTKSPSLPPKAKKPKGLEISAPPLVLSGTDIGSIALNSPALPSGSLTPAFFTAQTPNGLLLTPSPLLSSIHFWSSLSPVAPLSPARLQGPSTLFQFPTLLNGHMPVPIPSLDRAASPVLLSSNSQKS
Method in brief: as §1

FEV = target: T7, FEV (Homo sapiens, UniProt Q99581 1-238); details: protein: recombinant; tags: N-terminal GST; dsDNA, one strand shown
T7 sequence: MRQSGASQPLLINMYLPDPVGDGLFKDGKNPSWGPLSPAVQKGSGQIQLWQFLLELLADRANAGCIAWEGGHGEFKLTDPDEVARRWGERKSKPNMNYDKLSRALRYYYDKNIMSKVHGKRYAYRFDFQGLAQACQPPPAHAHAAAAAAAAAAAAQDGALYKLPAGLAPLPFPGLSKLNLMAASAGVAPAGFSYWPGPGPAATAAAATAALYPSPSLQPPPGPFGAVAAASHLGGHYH
Method in brief: as §1

ETV5 = ETV5 (Homo sapiens, UniProt P41161 1-510); details: protein: recombinant; tags: N-terminal GST; dsDNA, one strand shown
Method in brief: as §1

HSF1 = HSF1 (Homo sapiens, UniProt Q00613 1-529); details: protein: recombinant; tags: N-terminal GST; chain copies: 3; dsDNA, one strand shown
Method in brief: as §1

SPIC = target: T8, SPIC (Homo sapiens, UniProt Q8N5J4 1-248); details: protein: recombinant; tags: N-terminal GST; dsDNA, one strand shown
T8 sequence: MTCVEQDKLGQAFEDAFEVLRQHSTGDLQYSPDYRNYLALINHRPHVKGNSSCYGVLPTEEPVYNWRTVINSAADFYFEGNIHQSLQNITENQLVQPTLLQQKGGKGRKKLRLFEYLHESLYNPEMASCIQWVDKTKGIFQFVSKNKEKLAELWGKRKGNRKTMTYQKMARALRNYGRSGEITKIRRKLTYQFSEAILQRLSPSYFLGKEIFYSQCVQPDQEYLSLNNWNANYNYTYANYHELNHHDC
Method in brief: as §1

ELF4 = ELF4 (Homo sapiens, UniProt Q99607 1-663); details: protein: recombinant; tags: N-terminal GST; dsDNA, one strand shown
Method in brief: as §1

ELK4 = target: T9, ELK4 (Homo sapiens, UniProt P28324-2 1-405); details: protein: recombinant; tags: N-terminal GST; dsDNA, one strand shown
T9 sequence: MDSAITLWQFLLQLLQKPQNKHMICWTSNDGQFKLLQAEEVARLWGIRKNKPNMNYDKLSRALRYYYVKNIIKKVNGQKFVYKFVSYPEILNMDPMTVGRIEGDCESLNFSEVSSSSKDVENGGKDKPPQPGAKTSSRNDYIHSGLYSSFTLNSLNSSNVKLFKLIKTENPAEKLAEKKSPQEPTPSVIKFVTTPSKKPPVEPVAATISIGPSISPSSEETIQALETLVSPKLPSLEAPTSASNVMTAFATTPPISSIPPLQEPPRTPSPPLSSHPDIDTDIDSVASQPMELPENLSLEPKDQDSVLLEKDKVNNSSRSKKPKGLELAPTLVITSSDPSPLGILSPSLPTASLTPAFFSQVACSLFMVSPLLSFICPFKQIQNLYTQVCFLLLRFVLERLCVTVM
Method in brief: as §1

ETV2 = target: T10, ETV2 (Homo sapiens, UniProt O00321 1-342); details: protein: recombinant; tags: N-terminal GST; dsDNA, one strand shown
T10 sequence: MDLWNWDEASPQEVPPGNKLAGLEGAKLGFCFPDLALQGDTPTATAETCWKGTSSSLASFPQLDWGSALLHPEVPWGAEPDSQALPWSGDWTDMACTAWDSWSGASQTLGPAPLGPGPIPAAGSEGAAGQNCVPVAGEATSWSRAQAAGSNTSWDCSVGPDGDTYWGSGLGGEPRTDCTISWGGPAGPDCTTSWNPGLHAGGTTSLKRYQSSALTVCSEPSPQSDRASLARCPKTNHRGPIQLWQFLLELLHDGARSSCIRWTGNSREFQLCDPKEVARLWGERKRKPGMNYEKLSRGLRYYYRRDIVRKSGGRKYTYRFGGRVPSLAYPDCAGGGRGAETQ
Method in brief: as §1

ELF3 = target: T11, ELF3 (Homo sapiens, UniProt P78545 1-371); details: protein: recombinant; tags: N-terminal GST; dsDNA, one strand shown
T11 sequence: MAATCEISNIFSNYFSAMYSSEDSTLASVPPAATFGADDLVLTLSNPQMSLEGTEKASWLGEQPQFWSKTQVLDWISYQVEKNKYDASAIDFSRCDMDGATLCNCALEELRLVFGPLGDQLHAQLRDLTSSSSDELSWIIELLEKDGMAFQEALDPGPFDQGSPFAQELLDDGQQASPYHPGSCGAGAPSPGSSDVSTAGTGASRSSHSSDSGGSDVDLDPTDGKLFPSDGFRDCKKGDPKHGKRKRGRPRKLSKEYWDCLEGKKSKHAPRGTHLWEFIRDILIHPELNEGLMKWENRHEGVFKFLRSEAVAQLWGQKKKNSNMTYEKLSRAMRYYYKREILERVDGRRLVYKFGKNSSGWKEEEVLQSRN
Method in brief: as §1

CRX = CRX (Homo sapiens, UniProt O43186 1-299); details: protein: recombinant; tags: N-terminal GST; dsDNA, one strand shown
Method in brief: as §1

ETV1 = ETV1 (Homo sapiens, UniProt P50549 1-477); details: protein: recombinant; tags: N-terminal GST; dsDNA, one strand shown
Method in brief: as §1

ETV1, sequence (P50549 whole entry): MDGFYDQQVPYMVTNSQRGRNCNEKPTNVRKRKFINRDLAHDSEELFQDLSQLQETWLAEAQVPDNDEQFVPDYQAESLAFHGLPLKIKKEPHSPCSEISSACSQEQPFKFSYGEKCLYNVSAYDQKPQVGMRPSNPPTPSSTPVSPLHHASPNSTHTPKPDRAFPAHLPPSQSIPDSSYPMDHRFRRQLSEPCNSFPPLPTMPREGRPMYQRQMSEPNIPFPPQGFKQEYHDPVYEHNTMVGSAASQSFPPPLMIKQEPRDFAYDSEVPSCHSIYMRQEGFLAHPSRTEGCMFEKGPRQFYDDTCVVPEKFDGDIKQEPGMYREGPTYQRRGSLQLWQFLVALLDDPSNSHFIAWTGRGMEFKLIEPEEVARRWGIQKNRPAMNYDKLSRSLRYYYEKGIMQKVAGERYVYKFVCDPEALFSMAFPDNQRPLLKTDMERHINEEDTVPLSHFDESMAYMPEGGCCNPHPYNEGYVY
ELF4, sequence (Q99607 whole entry): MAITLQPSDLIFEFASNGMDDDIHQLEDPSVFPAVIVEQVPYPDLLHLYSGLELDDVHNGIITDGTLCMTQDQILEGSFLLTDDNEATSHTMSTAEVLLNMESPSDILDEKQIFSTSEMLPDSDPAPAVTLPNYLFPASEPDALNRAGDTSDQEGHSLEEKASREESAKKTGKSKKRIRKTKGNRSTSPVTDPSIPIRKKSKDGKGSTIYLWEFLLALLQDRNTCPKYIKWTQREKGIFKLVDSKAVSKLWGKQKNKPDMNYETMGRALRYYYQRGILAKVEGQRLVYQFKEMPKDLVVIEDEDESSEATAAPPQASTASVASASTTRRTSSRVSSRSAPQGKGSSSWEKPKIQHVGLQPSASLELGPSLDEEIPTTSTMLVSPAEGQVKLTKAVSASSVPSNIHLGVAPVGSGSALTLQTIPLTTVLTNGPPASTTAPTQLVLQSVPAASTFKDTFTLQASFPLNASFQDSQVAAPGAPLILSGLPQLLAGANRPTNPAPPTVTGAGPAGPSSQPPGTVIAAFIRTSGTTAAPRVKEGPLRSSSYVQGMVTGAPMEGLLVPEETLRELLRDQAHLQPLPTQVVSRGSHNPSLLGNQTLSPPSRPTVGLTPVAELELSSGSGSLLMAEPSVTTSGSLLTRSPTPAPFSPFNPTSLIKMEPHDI
ELF1, sequence (P32519 whole entry): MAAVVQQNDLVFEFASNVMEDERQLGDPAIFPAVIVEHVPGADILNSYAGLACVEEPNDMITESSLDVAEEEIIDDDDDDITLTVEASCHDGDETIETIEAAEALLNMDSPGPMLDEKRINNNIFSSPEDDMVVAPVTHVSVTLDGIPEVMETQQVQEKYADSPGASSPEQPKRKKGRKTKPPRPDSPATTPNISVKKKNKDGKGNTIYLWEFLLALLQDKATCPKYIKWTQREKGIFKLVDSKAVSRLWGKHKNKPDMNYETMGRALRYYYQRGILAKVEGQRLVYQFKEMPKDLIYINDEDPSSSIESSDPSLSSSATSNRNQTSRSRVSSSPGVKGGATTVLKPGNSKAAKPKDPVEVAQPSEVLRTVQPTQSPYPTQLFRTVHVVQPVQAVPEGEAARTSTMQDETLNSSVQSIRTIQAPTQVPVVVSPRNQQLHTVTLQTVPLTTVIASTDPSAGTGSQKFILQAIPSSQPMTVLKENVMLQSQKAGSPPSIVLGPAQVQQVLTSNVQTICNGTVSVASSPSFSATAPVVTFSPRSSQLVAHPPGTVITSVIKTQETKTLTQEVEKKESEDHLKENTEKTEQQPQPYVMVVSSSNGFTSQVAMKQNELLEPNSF
HSF1, sequence (Q00613 whole entry): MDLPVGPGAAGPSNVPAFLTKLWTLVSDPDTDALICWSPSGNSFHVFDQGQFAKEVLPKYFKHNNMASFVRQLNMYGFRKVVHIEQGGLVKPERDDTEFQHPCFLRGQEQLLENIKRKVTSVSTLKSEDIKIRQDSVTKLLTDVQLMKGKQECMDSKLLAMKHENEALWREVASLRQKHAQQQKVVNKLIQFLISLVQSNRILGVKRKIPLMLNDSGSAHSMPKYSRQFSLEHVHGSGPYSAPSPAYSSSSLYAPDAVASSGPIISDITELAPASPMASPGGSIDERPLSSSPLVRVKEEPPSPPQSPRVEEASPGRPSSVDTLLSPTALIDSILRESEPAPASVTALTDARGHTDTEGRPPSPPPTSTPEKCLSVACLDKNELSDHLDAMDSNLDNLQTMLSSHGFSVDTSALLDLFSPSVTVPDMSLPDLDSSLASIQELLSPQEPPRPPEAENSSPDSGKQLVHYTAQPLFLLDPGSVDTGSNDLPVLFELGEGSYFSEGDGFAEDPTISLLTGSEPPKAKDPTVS
CRX, sequence (O43186 whole entry): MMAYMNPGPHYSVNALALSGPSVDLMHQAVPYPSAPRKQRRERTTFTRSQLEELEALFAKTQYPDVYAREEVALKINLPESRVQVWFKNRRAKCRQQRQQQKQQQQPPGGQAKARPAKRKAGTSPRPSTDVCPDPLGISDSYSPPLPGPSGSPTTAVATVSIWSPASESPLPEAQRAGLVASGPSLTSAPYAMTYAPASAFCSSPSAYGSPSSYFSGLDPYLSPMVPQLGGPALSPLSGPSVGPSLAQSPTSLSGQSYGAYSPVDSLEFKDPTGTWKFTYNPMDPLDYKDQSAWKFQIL
ETV5, sequence (P41161 whole entry): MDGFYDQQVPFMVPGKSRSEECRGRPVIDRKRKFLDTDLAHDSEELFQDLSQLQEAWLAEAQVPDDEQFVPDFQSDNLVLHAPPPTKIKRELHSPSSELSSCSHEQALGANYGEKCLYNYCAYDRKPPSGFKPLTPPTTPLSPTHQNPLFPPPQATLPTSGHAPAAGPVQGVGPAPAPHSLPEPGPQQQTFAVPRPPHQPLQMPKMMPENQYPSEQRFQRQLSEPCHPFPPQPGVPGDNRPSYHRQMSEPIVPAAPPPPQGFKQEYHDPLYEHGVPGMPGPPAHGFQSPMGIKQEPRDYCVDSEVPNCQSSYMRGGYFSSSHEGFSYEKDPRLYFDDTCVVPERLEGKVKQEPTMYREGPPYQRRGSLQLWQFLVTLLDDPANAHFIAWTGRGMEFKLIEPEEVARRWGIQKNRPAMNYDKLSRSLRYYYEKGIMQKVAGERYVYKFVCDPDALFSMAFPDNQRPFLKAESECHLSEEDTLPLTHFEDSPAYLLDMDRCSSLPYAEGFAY
SPIB, sequence (Q01892 whole entry): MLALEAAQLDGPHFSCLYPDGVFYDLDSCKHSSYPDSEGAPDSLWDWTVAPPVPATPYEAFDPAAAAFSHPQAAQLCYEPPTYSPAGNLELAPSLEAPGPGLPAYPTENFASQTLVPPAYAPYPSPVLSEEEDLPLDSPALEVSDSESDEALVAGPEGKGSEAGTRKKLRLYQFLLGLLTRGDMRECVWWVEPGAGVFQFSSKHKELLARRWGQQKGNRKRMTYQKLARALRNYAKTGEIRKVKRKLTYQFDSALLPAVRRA

In the case of TGTGCT, the binding signal (FLI1) was 1.13 fold enrichment (6-mer frequency, TF over GST control), the binding signal (ELK1) was 1.23 fold enrichment (6-mer frequency, TF over GST control) and the binding signal (GABPA) was 1.24 fold enrichment (6-mer frequency, TF over GST control). For the same sequence, the binding signal (ERG) was 1.23 fold enrichment (6-mer frequency, TF over GST control), the binding signal (ELF1) was 1.2 fold enrichment (6-mer frequency, TF over GST control) and the binding signal (EHF) was 1.11 fold enrichment (6-mer frequency, TF over GST control). For the same sequence, the binding signal (SPI1) was 1.24 fold enrichment (6-mer frequency, TF over GST control), the binding signal (SPIB) was 1.14 fold enrichment (6-mer frequency, TF over GST control) and the binding signal (ELK3) was 1.16 fold enrichment (6-mer frequency, TF over GST control). The binding signal (FEV) was 1.25 fold enrichment (6-mer frequency, TF over GST control), the binding signal (ETV5) was 1.18 fold enrichment (6-mer frequency, TF over GST control) and the binding signal (HSF1) was 1.15 fold enrichment (6-mer frequency, TF over GST control). The binding signal (SPIC) was 1.35 fold enrichment (6-mer frequency, TF over GST control), the binding signal (ELF4) was 1.17 fold enrichment (6-mer frequency, TF over GST control) and the binding signal (ELK4) was 1.17 fold enrichment (6-mer frequency, TF over GST control). For the same sequence, the binding signal (ETV2) was 1.21 fold enrichment (6-mer frequency, TF over GST control), the binding signal (ELF3) was 1.27 fold enrichment (6-mer frequency, TF over GST control) and the binding signal (CRX) was 1.1 fold enrichment (6-mer frequency, TF over GST control). The binding signal (ETV1) was 1.18 fold enrichment (6-mer frequency, TF over GST control).
